Reference: the supplement of paper PMC13380429

What was measured:
[1] = system: Vero E6 infected with SARS-CoV-2; experiment: morphology score (similarity to uninfected cells); higher = more like uninfected cells; conditions: 24 h
[2] = system: Vero E6 infected with SARS-CoV-2; experiment: SARS-CoV-2 infection rate relative to infected DMSO; higher = more infection, active = 60 or less; conditions: 24 h
[3] = system: Vero E6 infected with SARS-CoV-2; experiment: inhibition of SARS-CoV-2 cytopathic effect; higher = more antiviral protection, active = above 15; conditions: 48 h

Structure (SMILES)	morphology score [1]	SARS-CoV-2 infection rate [2]	inhibition of SARS-CoV-2 cytopathic effect ([3]; 1 nM)	inhibition of SARS-CoV-2 cytopathic effect ([3]; 8.33 nM)	inhibition of SARS-CoV-2 cytopathic effect ([3]; 100 nM)	inhibition of SARS-CoV-2 cytopathic effect ([3]; 833.33 nM)	inhibition of SARS-CoV-2 cytopathic effect ([3]; 10000 nM)
COc1cc(OC)cc(-c2ccc3c(-c4ccc(F)cc4)n[nH]c3n2)c1 (10 µM)	0.102	106% (inactive)	–	–	–	–	–
CC(C)[C@@H](CN1CC[C@@](C)(c2cccc(O)c2)[C@@H](C)C1)NC(=O)[C@H]1Cc2ccc(O)cc2CN1 (10 µM)	-0.0336	99.5% (inactive)	–	–	–	–	–
Cc1nn(C)c2c1C(c1ccc(C(F)(F)F)cc1)C(C#N)=C(N)O2 (stereo unspecified) (10 µM)	0.0472	98% (inactive)	–	–	–	–	–
Cc1cc2c(F)c(Oc3ncnn4cc(OC[C@@H](C)OC(=O)[C@H](C)N)c(C)c34)ccc2[nH]1 [brivanib-alaninate]	–	–	-0.11% (inactive)	4.65% (inactive)	1.96% (inactive)	-0.19% (inactive)	-7.17% (inactive)
CC[C@H]1OC(=O)[C@H](C)[C@@H](O[C@H]2C[C@@](C)(OC)[C@@H](O)[C@H](C)O2)[C@H](C)[C@@H](O[C@@H]2O[C@H](C)C[C@H](N(C)C)[C@H]2O)[C@](C)(OC)C[C@@H](C)C(=O)[C@H](C)[C@@H](O)[C@]1(C)O [clarithromycin]	–	–	-4.37% (inactive)	-0.55% (inactive)	2.36% (inactive)	1.42% (inactive)	-3% (inactive)
C#CCN(C)[C@H](C)Cc1ccccc1 [selegiline]	–	–	0.68% (inactive)	-1.21% (inactive)	1.02% (inactive)	0.09% (inactive)	-0.75% (inactive)
CCN(CC)CCOC(=O)C1(c2ccc([N+](=O)[O-])cc2)CCCC1 [nitrocaramiphen]	–	–	-3.06% (inactive)	1.17% (inactive)	1.69% (inactive)	-0.19% (inactive)	-0.92% (inactive)
C[C@@]1(c2cc(-c3cncnc3)c(F)cc2F)CCSC(N)=N1	–	–	-0.91% (inactive)	-3.4% (inactive)	-0.51% (inactive)	-2% (inactive)	-3.12% (inactive)
Cc1nc(Nc2cnn(C3CCNCC3)c2)nc2c1N(C)C(=O)c1cc3ccccc3cc1N2C	–	–	2.64% (inactive)	-1.33% (inactive)	-2.15% (inactive)	1.63% (inactive)	48.4% (active)
C[n+]1c2cc(N)ccc2cc2ccc(N)cc21 [acriflavinium]	–	–	-3.77% (inactive)	-2.4% (inactive)	-2.84% (inactive)	-0.42% (inactive)	-5.69% (inactive)
O=C(NCCN1CCN(c2ncccn2)CC1)C12CC3CC(CC(C3)C1)C2 [adatanserin]	–	–	-1.23% (inactive)	0.62% (inactive)	-2.77% (inactive)	2.26% (inactive)	-1.99% (inactive)
